Test results: PubChem BioAssay AID1159580 (chemical genetic matrix, 2015)
Hit rate of the full screen: of about 5,500 compounds, about 2,000 (36%) were called active. About 18% were inconclusive and are not listed. Cut-off read from the data, not from the text of the source: active = normalized growth mostly below about 0.91 (no sharp cut-off); inconclusive = no clear call, values can overlap the other calls; inactive = mostly above about 0.92. Some of the results follow.

Test: chemical genetic growth profiling, strain panel (AID 1159580);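 note: tested at 20 µM; growth read once vehicle control cultures reached saturation at 30 °C; 1 = growth at the plate median or of vehicle wells; lower values mean less growth of the strain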
Details: growth OD

Measured: normalized growth

Fc1ccc(C(c2ccccc2)(c2ccccc2F)n2ccnc2)cc1 (stereo unspecified)
inactive: S. cerevisiae deletion strains, locus YOL012C, strain htz1 0.208
active: S. cerevisiae deletion strains, locus YAL013W, strain DEP1, stronger effect = lower value 0.0872 | S. cerevisiae deletion strains, locus YBR021W, strain FUR4, stronger effect = lower value 0.19 | S. cerevisiae deletion strains, locus YBR229C, strain ROT2, stronger effect = lower value 0.0785 | S. cerevisiae deletion strains, locus YCL029C, strain bik1, stronger effect = lower value 0.0815 | S. cerevisiae deletion strains, locus YDL035C, strain GPR1, stronger effect = lower value 0.0631 | S. cerevisiae deletion strains, locus YDL074C, strain BRE1, stronger effect = lower value 0.147 | S. cerevisiae deletion strains, locus YDL101C, strain DUN1, stronger effect = lower value 0.0698 | S. cerevisiae deletion strains, locus YDL134C, strain PPH21, stronger effect = lower value 0.0588 | S. cerevisiae deletion strains, locus YDL185W, strain tfp1, stronger effect = lower value 0.0581 | S. cerevisiae deletion strains, locus YDL192W, strain arf1, stronger effect = lower value 0.0867 | S. cerevisiae deletion strains, locus YDR101C, strain arx1, stronger effect = lower value 0.0775 | S. cerevisiae deletion strains, locus YDR150W, strain NUM1, stronger effect = lower value 0.0798 | S. cerevisiae deletion strains, locus YDR162C, strain NBP2, stronger effect = lower value 0.0536 | S. cerevisiae deletion strains, locus YDR318W, strain mcm21, stronger effect = lower value 0.082 | S. cerevisiae deletion strains, locus YDR388W, stronger effect = lower value 0.0787 | S. cerevisiae deletion strains, locus YDR502C, strain sam2, stronger effect = lower value 0.079 | S. cerevisiae deletion strains, locus YEL061C, strain CIN8, stronger effect = lower value 0.063 | S. cerevisiae deletion strains, locus YER110C, stronger effect = lower value 0.112 | S. cerevisiae deletion strains, locus YER155C, strain BEM2, stronger effect = lower value 0.097 | S. cerevisiae deletion strains, locus YER167W, strain BCK2, stronger effect = lower value 0.0563 | S. cerevisiae deletion strains, locus YGL078C, strain dbp3, stronger effect = lower value 0.111 | S. cerevisiae deletion strains, locus YGL086W, strain mad1, stronger effect = lower value 0.0673 | S. cerevisiae deletion strains, locus YGL248W, strain PDE1, stronger effect = lower value 0.0531 | S. cerevisiae deletion strains, locus YGR078C, strain PAC10, stronger effect = lower value 0.0703 | S. cerevisiae deletion strains, locus YGR135W, strain pre9, stronger effect = lower value 0.0937 | S. cerevisiae deletion strains, locus YGR229C, strain SMI1, stronger effect = lower value 0.0699 | S. cerevisiae deletion strains, locus YGR252W, strain gcn5, stronger effect = lower value 0.179 | S. cerevisiae deletion strains, locus YHR030C, strain SLT2, stronger effect = lower value 0.0565 | S. cerevisiae deletion strains, locus YHR079C, strain IRE1 (second series), stronger effect = lower value 0.0811 | S. cerevisiae deletion strains, locus YHR094C, strain hxt1, stronger effect = lower value 0.0819 | S. cerevisiae deletion strains, locus YHR129C, strain ARP1, stronger effect = lower value 0.0647 | S. cerevisiae deletion strains, locus YHR200W, strain rpn10, stronger effect = lower value 0.101 | S. cerevisiae deletion strains, locus YIL066C, strain RNR3, stronger effect = lower value 0.054 | S. cerevisiae deletion strains, locus YIL073C, strain SPO22, stronger effect = lower value 0.128 | S. cerevisiae deletion strains, locus YIL125W, strain kgd1, stronger effect = lower value 0.14 | S. cerevisiae deletion strains, locus YIR030C, strain dcg1, stronger effect = lower value 0.0795 | S. cerevisiae deletion strains, locus YJL095W, strain BCK1, stronger effect = lower value 0.0549 | S. cerevisiae deletion strains, locus YJL134W, strain LCB3, stronger effect = lower value 0.0651 | S. cerevisiae deletion strains, locus YJL168C, strain set2, stronger effect = lower value 0.0832 | S. cerevisiae deletion strains, locus YJL187C, strain SWE1 (second series), stronger effect = lower value 0.0603 | S. cerevisiae deletion strains, locus YJR043C, strain POL32, stronger effect = lower value 0.0763 | S. cerevisiae deletion strains, locus YJR075W, strain HOC1, stronger effect = lower value 0.0813 | S. cerevisiae deletion strains, locus YKL009W, strain mrt4, stronger effect = lower value 0.4 | S. cerevisiae deletion strains, locus YKL068W, stronger effect = lower value 0.178 | S. cerevisiae deletion strains, locus YKL085W, strain MDH1 (second series), stronger effect = lower value 0.126 | S. cerevisiae deletion strains, locus YKL085W, strain MDH1, stronger effect = lower value 0.126 | S. cerevisiae deletion strains, locus YKL190W, strain CNB1, stronger effect = lower value 0.0509 | S. cerevisiae deletion strains, locus YKR001C, strain vps1, stronger effect = lower value 0.0897 | S. cerevisiae deletion strains, locus YLR039C, strain RIC1, stronger effect = lower value 0.191 | S. cerevisiae deletion strains, locus YLR058C, strain SHM2, stronger effect = lower value 0.0587 | S. cerevisiae deletion strains, locus YLR102C, strain apc9, stronger effect = lower value 0.0876 | S. cerevisiae deletion strains, locus YLR262C, strain YPT6, stronger effect = lower value 0.23 | S. cerevisiae deletion strains, locus YLR268W, strain sec22, stronger effect = lower value 0.0794 | S. cerevisiae deletion strains, locus YLR330W, strain CHS5, stronger effect = lower value 0.0657 | S. cerevisiae deletion strains, locus YLR342W, strain FKS1 (second series), stronger effect = lower value 0.0856 | S. cerevisiae deletion strains, locus YLR371W, strain rom2, stronger effect = lower value 0.0813 | S. cerevisiae deletion strains, locus YLR418C, strain cdc73, stronger effect = lower value 0.127 | S. cerevisiae deletion strains, locus YML016C, strain PPZ1, stronger effect = lower value 0.0591 | S. cerevisiae deletion strains, locus YML032C, strain rad52, stronger effect = lower value 0.104 | S. cerevisiae deletion strains, locus YML124C, strain tub3, stronger effect = lower value 0.0796 | S. cerevisiae deletion strains, locus YMR078C, strain ctf18, stronger effect = lower value 0.101 | S. cerevisiae deletion strains, locus YMR223W, strain ubp8, stronger effect = lower value 0.0885 | S. cerevisiae deletion strains, locus YMR263W, strain SAP30, stronger effect = lower value 0.108 | S. cerevisiae deletion strains, locus YMR307W, strain GAS1, stronger effect = lower value 0.129 | S. cerevisiae deletion strains, locus YNL067W, strain RPL9B, stronger effect = lower value 0.0623 | S. cerevisiae deletion strains, locus YNL128W, strain TEP1, stronger effect = lower value 0.0794 | S. cerevisiae deletion strains, locus YNL153C, strain GIM3, stronger effect = lower value 0.0592 | S. cerevisiae deletion strains, locus YNL233W, strain BNI4, stronger effect = lower value 0.0673 | S. cerevisiae deletion strains, locus YNL250W, strain rad50, stronger effect = lower value 0.133 | S. cerevisiae deletion strains, locus YNL271C, strain bni1, stronger effect = lower value 0.114 | S. cerevisiae deletion strains, locus YNL298W, strain CLA4, stronger effect = lower value 0.0847 | S. cerevisiae deletion strains, locus YNL307C, strain MCK1, stronger effect = lower value 0.0726 | S. cerevisiae deletion strains, locus YNL322C, strain KRE1, stronger effect = lower value 0.0639 | S. cerevisiae deletion strains, locus YNR052C, strain pop2, stronger effect = lower value 0.0915 | S. cerevisiae deletion strains, locus YOL006C, strain TOP1, stronger effect = lower value 0.104 | S. cerevisiae deletion strains, locus YOL147C, strain pex11, stronger effect = lower value 0.0687 | S. cerevisiae deletion strains, locus YOR061W, strain CKA2, stronger effect = lower value 0.077 | S. cerevisiae deletion strains, locus YOR069W, strain VPS5, stronger effect = lower value 0.0662 | S. cerevisiae deletion strains, locus YOR136W, strain idh2, stronger effect = lower value 0.0938 | S. cerevisiae deletion strains, locus YOR144C, strain elg1, stronger effect = lower value 0.076 | S. cerevisiae deletion strains, locus YOR184W, strain ser1, stronger effect = lower value 0.094 | S. cerevisiae deletion strains, locus YOR316C, strain cot1, stronger effect = lower value 0.0765 | S. cerevisiae deletion strains, locus YPL055C, strain LGE1, stronger effect = lower value 0.0913 | S. cerevisiae deletion strains, locus YPL241C, strain CIN2, stronger effect = lower value 0.0643 | S. cerevisiae deletion strains, locus YPR119W, strain clb2, stronger effect = lower value 0.0897 | S. cerevisiae deletion strains, locus YPR141C, strain kar3, stronger effect = lower value 0.24 | S. cerevisiae deletion strains, locus YPR163C, strain tif3, stronger effect = lower value 0.0819 | S. cerevisiae deletion strains, locus YPR167C, strain met16, stronger effect = lower value 0.0807 | S. cerevisiae deletion strains, strain wtn01, stronger effect = lower value 0.1 | S. cerevisiae strains, strain wild type, stronger effect = lower value 0.0558
